# Assay results published in PubChem BioAssay (EPA / NIEHS).
# Results filed as inconclusive are left out. The source made the active and inactive calls. The calls were made as follows: active = hit-call score of the fitted dose curve at least 0.9, where 1 is the maximum; inconclusive = response in the unintended direction; inactive = score below 0.9.
# Assay: ACEA_ER_AUC_viability: ACEA Biosciences xCELLigence Real-Time Cell Analysis on Estrogen Receptor Agonism for Viability (AID 2283782);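 also: continuous compound exposure with impedance area under curve over 80 h; hit means loss of impedance signal meaning reduced cell growth or viability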
# Protocol: ACEA_ER is a cell-based, single-readout assay that uses T47D, a human breast cell line, with measurements taken at 80 hours after chemical dosing in a 96-well plate, although TO2 (mc0.srcf) used a 384-well plate. Differences in plate size can be ignored given data normalization.ACEA_ER_AUC_viability is one of two assay component(s) measured or calculated from the ACEA_ER assay. It is designed to make measurements of real-time cell-growth kinetics, a form of growth reporter, as detected with electrical impedance signals by Real-Time Cell Electrode Sensor (RT-CES) technology.Data from the assay component ACEA_ER_AUC_viability was analyzed in the positive analysis fitting direction relative to DMSO as the negative control and baseline of activity. Using a type of growth reporter, loss-of-signal activity can be used to understand changes in the viability. Furthermore, this assay endpoint can be referred to as a secondary readout, because this assay has produced multiple assay endpoints where this one serves a viability function. To generalize the intended target to other relatable targets, this assay endpoint is annotated to the cell cycle intended target family, where the subfamily is cytotoxicity.
# The xCELLigence system Multi-E-Plate stations were used to measure the time-dependent response to chemicals. Each compound was tested in an eight-point, 1:4 serial dilution series starting at a maximum final concentration of 100 uM. A maximum starting concentration of 0.5% DMSO was present in the 100 uM chemical samples and was diluted along with the test article dilution series. The screen was performed in biological duplicate using two separate, 96-well, E-Plates 96 for each dilution series (n = 2). Positive controls (MG132 and E2) and a negative control (assay media) were tested in quadruplicate on each testing plate. Then, 0.5% and 0.125% DMSO were tested in duplicates in each plate to serve as solvent controls for the 2 highest concentrations of testing compounds: 100 uM and 25 uM. Reference compounds were tested with 8 concentrations with 1:5 serial dilutions. All screening was carried out by ACEA Biosciences, Inc. (San Diego, CA). T-47D cells purchased from ATCC were maintained in RPMI1640 media supplemented with 10% characterized fetal bovine serum (FBS). Before screening, T-47D cells were preconditioned in assay medium: phenol red-free RPMI1640 supplemented with 10% charcoal-stripped FBS. Cells were then detached and seeded in E-Plates 96 in assay medium. After overnight monitoring of growth once every hour, compounds were added to […] cells and remained in the medium until the end of the experiment. Cellular responses were then recorded once every 5 min for the first 5 h, and once every hour for an additional 100 h.
Compound,outcome,AC50
Nc1c(Br)cc([N+](=O)[O-])cc1Br,inactive,
CC(O)C#CC(C)O (stereo not given),,26.7 µM (active)
CC(=O)C=O,inactive,
Cc1cc(O)c(C(C)(C)C)cc1C(C)(C)C,,23.2 µM (active)
CCC/C=C/CO,inactive,
CCCCCCCCCCCCCC[P+](CCCC)(CCCC)CCCC,,1.73 µM (active)
CCN(CC)c1ccc2c(c1)Oc1cc(N(CC)CC)ccc1C21OC(=O)c2ccccc21,,8.06 µM (active)
CCCCCCCC/C=C\CCCCCCCC(=O)OCC(O)CO (stereo not given),,50 µM (active)
O=S(=O)(O)CCC(F)(F)C(F)(F)C(F)(F)C(F)(F)C(F)(F)C(F)(F)C(F)(F)C(F)(F)F,inactive,
OCCCc1cccnc1,inactive,
Nc1cccnc1N,,83.2 µM (active)
O=S(=O)(OCC(F)(F)F)C(F)(F)C(F)(F)C(F)(F)C(F)(F)F,inactive,
OCC(F)(F)C(F)(F)C(F)(F)C(F)(F)C(F)(F)C(F)(F)C(F)(F)C(F)(F)CO,,75 µM (active)
CC(C)CCCC(C)CCO (stereo not given),inactive,
Cc1cc(C)c(O)c(C(C)(C)C)c1,,90.6 µM (active)
CN(N=O)C(=O)N[C@@H]1[C@@H](O)[C@H](O)[C@@H](CO)O[C@@H]1O,inactive,
FC(F)(F)C(F)(F)C(F)(F)C(F)(F)C(F)(F)C(F)(F)C(F)(F)CCI,inactive,
CCc1cccc(C)c1N(C(=O)C(=O)O)C(C)COC (stereo not given),inactive,
CC1=CCC(=O)O1,inactive,
C=CC(=O)OCC(F)(F)C(F)(F)C(F)(F)C(F)(F)C(F)(F)C(F)(F)C(F)(F)C(F)F,inactive,

Compound,outcome,AC50
CN1CN(C)CN(C)C1,inactive,
C=C(C)CCCC,inactive,
NC(O)(C(F)(F)F)C(F)(F)F,inactive,
CC(C)C(=O)OCc1ccccc1,inactive,
Cc1cccc(C)n1,inactive,
COc1ccccc1C=O,inactive,
Cc1ccc2c(c1)OCC(=O)CO2,inactive,
Nc1cc([N+](=O)[O-])cc(Cl)c1O,inactive,
NC(=O)C(F)(F)C(F)(F)C(F)(F)F,inactive,
FC(F)(F)C(F)(F)C(F)(F)C(F)(F)C(F)(F)C(F)(F)CC[Si](Cl)(Cl)Cl,inactive,
O=c1[nH]cccc1O,,25.7 µM (active)
Cc1cnccn1,inactive,
CN(C(=O)C(F)(F)C(F)(F)C(F)(F)F)[Si](C)(C)C,inactive,
OCC(O)CC(F)(F)C(F)(F)C(F)(F)C(F)(F)C(F)(F)C(F)(F)C(F)(F)C(F)(F)F (stereo not given),inactive,
Oc1ccc2c(c1)CCC2,inactive,
CO[Si](C)(CCC(F)(F)C(F)(F)C(F)(F)C(F)(F)C(F)(F)C(F)(F)F)OC,inactive,
O=C(Cl)c1ccc(Cl)cc1Cl,,78.9 µM (active)
OCC(F)(F)C(F)(F)C(F)(F)CO,inactive,
O=C1c2c(O)ccc(Nc3ccc(CCO)cc3)c2C(=O)c2c([N+](=O)[O-])ccc(O)c21,,88.8 µM (active)
CSc1ccc(O)cc1C,,16.2 µM (active)
